In paper PMC7862700, “An all-to-all approach to the identification of sequence-specific readers for epigenetic DNA modifications on cytosine”:

molecular target: T1, EHF (Homo sapiens, UniProt Q9NZC4 1-300); assay: DAPPL (digital affinity profiling via proximity ligation, sequencing); 10 mM Tris-HCl pH 7.5, 50 mM NaCl, 1 mM DTT, 4% glycerol, room temperature, 30 min; GST-TFs on glutathione beads, 16-mer random dsDNA library, 0.1% formaldehyde crosslink after washing; high values mean tight binding; conditions: protein: recombinant; tags: N-terminal GST; dsDNA, one strand shown
T1 sequence: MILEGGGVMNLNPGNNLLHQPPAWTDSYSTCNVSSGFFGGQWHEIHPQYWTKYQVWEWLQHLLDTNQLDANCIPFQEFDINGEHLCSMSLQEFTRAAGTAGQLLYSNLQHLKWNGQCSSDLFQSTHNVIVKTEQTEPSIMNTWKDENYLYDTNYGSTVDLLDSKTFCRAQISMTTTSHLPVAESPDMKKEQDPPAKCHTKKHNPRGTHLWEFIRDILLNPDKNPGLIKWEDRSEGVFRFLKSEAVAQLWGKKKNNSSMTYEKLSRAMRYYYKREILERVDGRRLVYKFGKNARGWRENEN
Outline: (§1)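 Human transcription factors were made in yeast as GST fusions, captured on glutathione beads and barcoded with DNA. With a tag-only sample included, the pool was incubated with 200 nmole of a random double-stranded 16-mer DNA library in Tris/NaCl/DTT/glycerol buffer at room temperature for 30 min, then crosslinked with 0.1% formaldehyde after washing, ligated by proximity, amplified and sequenced. For binding signal, each hexamer's read frequency for a factor is divided by its frequency for the tag-only sample.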

Sequence | binding signal
AACTGG | 1.17 fold enrichment (6-mer frequency, TF over GST control)
AATATG | 1.09 fold enrichment (6-mer frequency, TF over GST control)
AATGGC | 1.5 fold enrichment (6-mer frequency, TF over GST control)
CTTGAT | 1.51 fold enrichment (6-mer frequency, TF over GST control)
TCTTGA | 1.35 fold enrichment (6-mer frequency, TF over GST control)
AAGCAT | 1.06 fold enrichment (6-mer frequency, TF over GST control)
CTACGC | 1.56 fold enrichment (6-mer frequency, TF over GST control)
AAAACG | 1.17 fold enrichment (6-mer frequency, TF over GST control)
ATTGTA | 1.22 fold enrichment (6-mer frequency, TF over GST control)
TCCTCA | 1.65 fold enrichment (6-mer frequency, TF over GST control)
TTTTAT | 1.44 fold enrichment (6-mer frequency, TF over GST control)
CTTGGT | 1.53 fold enrichment (6-mer frequency, TF over GST control)
TATATC | 1.59 fold enrichment (6-mer frequency, TF over GST control)
ATAAAA | 1.1 fold enrichment (6-mer frequency, TF over GST control)
TCCAAC | 1.23 fold enrichment (6-mer frequency, TF over GST control)
CAAAAC | 1.26 fold enrichment (6-mer frequency, TF over GST control)
CGATCT | 1.32 fold enrichment (6-mer frequency, TF over GST control)
TTATTT | 1.35 fold enrichment (6-mer frequency, TF over GST control)
ATGTTC | 1.34 fold enrichment (6-mer frequency, TF over GST control)
TTCCCA | 1.34 fold enrichment (6-mer frequency, TF over GST control)

Sequence | binding signal
TTAAAC | 1.26 fold enrichment (6-mer frequency, TF over GST control)
TATTAA | 1.09 fold enrichment (6-mer frequency, TF over GST control)
TGCTAT | 1.49 fold enrichment (6-mer frequency, TF over GST control)
AAATGT | 1.32 fold enrichment (6-mer frequency, TF over GST control)
CTTCTG | 1.27 fold enrichment (6-mer frequency, TF over GST control)
ATGCGA | 1.23 fold enrichment (6-mer frequency, TF over GST control)
GCGCTT | 1.31 fold enrichment (6-mer frequency, TF over GST control)
TTTGTA | 1.55 fold enrichment (6-mer frequency, TF over GST control)
CTACCA | 1.22 fold enrichment (6-mer frequency, TF over GST control)
CCGTCT | 1.34 fold enrichment (6-mer frequency, TF over GST control)
TAACAT | 1.28 fold enrichment (6-mer frequency, TF over GST control)
ATGAGC | 1.18 fold enrichment (6-mer frequency, TF over GST control)
CAACTT | 1.54 fold enrichment (6-mer frequency, TF over GST control)
CTTTAT | 1.34 fold enrichment (6-mer frequency, TF over GST control)
TATGGC | 1.1 fold enrichment (6-mer frequency, TF over GST control)
ACAGCT | 1.16 fold enrichment (6-mer frequency, TF over GST control)
TAGTTT | 1.21 fold enrichment (6-mer frequency, TF over GST control)
TTATGG | 1.46 fold enrichment (6-mer frequency, TF over GST control)
CTTCGT | 1.36 fold enrichment (6-mer frequency, TF over GST control)
TTAACT | 1.1 fold enrichment (6-mer frequency, TF over GST control)

molecular target: SPI1 (Homo sapiens, UniProt P17947 1-270); assay: as above; conditions: protein: recombinant; tags: N-terminal GST; dsDNA, one strand shown
Outline: as §1

Sequence | binding signal
AACTGG | 1.31 fold enrichment (6-mer frequency, TF over GST control)
AATATG | 1.15 fold enrichment (6-mer frequency, TF over GST control)
AATGGC | 1.39 fold enrichment (6-mer frequency, TF over GST control)
CTTGAT | 1.27 fold enrichment (6-mer frequency, TF over GST control)
TCTTGA | 1.25 fold enrichment (6-mer frequency, TF over GST control)
AAGCAT | 1.06 fold enrichment (6-mer frequency, TF over GST control)
CTACGC | 1.59 fold enrichment (6-mer frequency, TF over GST control)
AAAACG | 1.43 fold enrichment (6-mer frequency, TF over GST control)
ATTGTA | 1.09 fold enrichment (6-mer frequency, TF over GST control)
TCCTCA | 2.25 fold enrichment (6-mer frequency, TF over GST control)
TTTTAT | 1.44 fold enrichment (6-mer frequency, TF over GST control)
CTTGGT | 1.4 fold enrichment (6-mer frequency, TF over GST control)
TATATC | 1.54 fold enrichment (6-mer frequency, TF over GST control)
ATAAAA | 1.17 fold enrichment (6-mer frequency, TF over GST control)
TCCAAC | 1.18 fold enrichment (6-mer frequency, TF over GST control)
CAAAAC | 1.38 fold enrichment (6-mer frequency, TF over GST control)
CGATCT | 1.22 fold enrichment (6-mer frequency, TF over GST control)
TTATTT | 1.44 fold enrichment (6-mer frequency, TF over GST control)
ATGTTC | 1.2 fold enrichment (6-mer frequency, TF over GST control)
TTCCCA | 1.28 fold enrichment (6-mer frequency, TF over GST control)

Sequence | binding signal
TTAAAC | 1.24 fold enrichment (6-mer frequency, TF over GST control)
TATTAA | 1.06 fold enrichment (6-mer frequency, TF over GST control)
TGCTAT | 1.33 fold enrichment (6-mer frequency, TF over GST control)
AAATGT | 1.26 fold enrichment (6-mer frequency, TF over GST control)
CTTCTG | 1.36 fold enrichment (6-mer frequency, TF over GST control)
ATGCGA | 1.19 fold enrichment (6-mer frequency, TF over GST control)
GCGCTT | 1.2 fold enrichment (6-mer frequency, TF over GST control)
TTTGTA | 1.54 fold enrichment (6-mer frequency, TF over GST control)
CTACCA | 1.26 fold enrichment (6-mer frequency, TF over GST control)
CCGTCT | 1.43 fold enrichment (6-mer frequency, TF over GST control)
TAACAT | 1.32 fold enrichment (6-mer frequency, TF over GST control)
ATGAGC | 1.13 fold enrichment (6-mer frequency, TF over GST control)
CAACTT | 1.69 fold enrichment (6-mer frequency, TF over GST control)
CTTTAT | 1.25 fold enrichment (6-mer frequency, TF over GST control)
TATGGC | 1.12 fold enrichment (6-mer frequency, TF over GST control)
ACAGCT | 1.11 fold enrichment (6-mer frequency, TF over GST control)
TAGTTT | 1.12 fold enrichment (6-mer frequency, TF over GST control)
TTATGG | 1.34 fold enrichment (6-mer frequency, TF over GST control)
CTTCGT | 1.39 fold enrichment (6-mer frequency, TF over GST control)
TTAACT | 1.23 fold enrichment (6-mer frequency, TF over GST control)

molecular target: SPIB (Homo sapiens, UniProt Q01892 1-262); assay: as above; conditions: protein: recombinant; tags: N-terminal GST; dsDNA, one strand shown
Outline: as §1

SPIB, sequence (Q01892 whole entry): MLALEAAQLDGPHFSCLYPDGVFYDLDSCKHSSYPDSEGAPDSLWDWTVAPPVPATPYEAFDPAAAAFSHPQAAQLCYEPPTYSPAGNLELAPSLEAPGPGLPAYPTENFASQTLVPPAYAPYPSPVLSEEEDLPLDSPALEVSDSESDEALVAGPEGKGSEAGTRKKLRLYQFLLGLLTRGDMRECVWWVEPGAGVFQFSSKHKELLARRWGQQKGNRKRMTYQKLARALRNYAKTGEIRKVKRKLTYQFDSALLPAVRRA

Sequence | binding signal
AACTGG | 1.25 fold enrichment (6-mer frequency, TF over GST control)
AATATG | 1.19 fold enrichment (6-mer frequency, TF over GST control)
AATGGC | 1.37 fold enrichment (6-mer frequency, TF over GST control)
CTTGAT | 1.41 fold enrichment (6-mer frequency, TF over GST control)
TCTTGA | 1.27 fold enrichment (6-mer frequency, TF over GST control)
AAGCAT | 1.14 fold enrichment (6-mer frequency, TF over GST control)
CTACGC | 1.6 fold enrichment (6-mer frequency, TF over GST control)
AAAACG | 1.11 fold enrichment (6-mer frequency, TF over GST control)
ATTGTA | 1.24 fold enrichment (6-mer frequency, TF over GST control)
TCCTCA | 1.6 fold enrichment (6-mer frequency, TF over GST control)
TTTTAT | 1.37 fold enrichment (6-mer frequency, TF over GST control)
CTTGGT | 1.57 fold enrichment (6-mer frequency, TF over GST control)
TATATC | 1.67 fold enrichment (6-mer frequency, TF over GST control)
ATAAAA | 1.21 fold enrichment (6-mer frequency, TF over GST control)
TCCAAC | 1.16 fold enrichment (6-mer frequency, TF over GST control)
CAAAAC | 1.23 fold enrichment (6-mer frequency, TF over GST control)
CGATCT | 1.3 fold enrichment (6-mer frequency, TF over GST control)
TTATTT | 1.37 fold enrichment (6-mer frequency, TF over GST control)
ATGTTC | 1.22 fold enrichment (6-mer frequency, TF over GST control)
TTCCCA | 1.34 fold enrichment (6-mer frequency, TF over GST control)

Sequence | binding signal
TTAAAC | 1.26 fold enrichment (6-mer frequency, TF over GST control)
TATTAA | 1.23 fold enrichment (6-mer frequency, TF over GST control)
TGCTAT | 1.47 fold enrichment (6-mer frequency, TF over GST control)
AAATGT | 1.42 fold enrichment (6-mer frequency, TF over GST control)
CTTCTG | 1.32 fold enrichment (6-mer frequency, TF over GST control)
ATGCGA | 1.12 fold enrichment (6-mer frequency, TF over GST control)
GCGCTT | 1.45 fold enrichment (6-mer frequency, TF over GST control)
TTTGTA | 1.65 fold enrichment (6-mer frequency, TF over GST control)
CTACCA | 1.23 fold enrichment (6-mer frequency, TF over GST control)
CCGTCT | 1.45 fold enrichment (6-mer frequency, TF over GST control)
TAACAT | 1.27 fold enrichment (6-mer frequency, TF over GST control)
ATGAGC | 1.24 fold enrichment (6-mer frequency, TF over GST control)
CAACTT | 1.68 fold enrichment (6-mer frequency, TF over GST control)
CTTTAT | 1.19 fold enrichment (6-mer frequency, TF over GST control)
TATGGC | 1.18 fold enrichment (6-mer frequency, TF over GST control)
ACAGCT | 1.2 fold enrichment (6-mer frequency, TF over GST control)
TAGTTT | 1.13 fold enrichment (6-mer frequency, TF over GST control)
TTATGG | 1.44 fold enrichment (6-mer frequency, TF over GST control)
CTTCGT | 1.32 fold enrichment (6-mer frequency, TF over GST control)
TTAACT | 1.21 fold enrichment (6-mer frequency, TF over GST control)
